Drawing on PubChem BioAssay AID449750 (Broad Institute, 2010), this text covers outcome for four compounds.

Among all 2,100 compounds or so, about 1,400 (67%) were called active. The rule behind the calls is not given here. The set was probably picked from earlier hits. The list shows a part of the results. Entries with a potency or affinity are not part of this list.

The assay in a line: non-covalent RecA intein splicing inhibitors, dose response, biochemical, cell-free, fluorescence, secondary screen (AID 449750). The conditions noted are these: series mostly up to 38 µM.
As to `COCCn1c(N)c(C(=O)NCc2cccs2)c2nc3ccccc3nc21`, the outcome was inactive.
The result for `CC1=NN(Cc2ccccc2)C(=O)/C1=C\c1ccc(N(C)C)cc1` reads “inactive”; that for `Cc1ccccc1NC1=C/C(=N\S(=O)(=O)c2cccs2)c2ccccc2C1=O`, “inactive”.
Regarding `Oc1ccc(N=Cc2ccc(-c3cccs3)s2)cc1`, the result was inactive.
